Laboratory results: PubChem BioAssay AID1159580 (chemical genetic matrix, 2015)
Values joined by “and” are separate entries in the source; they are usually repeats but may differ in a detail not shown here. Equal values may be shown once. Out of some 5,500 compounds screened, about 2,000 (36%) were called active. About 18% were inconclusive and are not listed. Rule as the data show it: active = normalized growth mostly below about 0.91 (no sharp cut-off); inconclusive = no clear call, values can overlap the other calls; inactive = mostly above about 0.92. This is one part of the list.

Experiment: chemical genetic growth profiling, strain panel (AID 1159580);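 also: tested at 20 µM; growth read once vehicle control cultures reached saturation at 30 °C; 1 = growth at the plate median or of vehicle wells; lower values mean less growth of the strain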
Details: S. cerevisiae deletion strains, growth OD

Measured: normalized growth

CO[C@H]1CC(O[C@@H]2/C(C)=C/C[C@@H]3C[C@@H](C[C@]4(CC[C@H](C)[C@@H](C5CCCCC5)O4)O3)OC(=O)[C@@H]3C=C(C)/C(=N\O)[C@H]4OC/C(=C\C=C\[C@@H]2C)[C@]43O)O[C@@H](C)C1O (some centres undefined)
inactive: locus YAL013W, strain DEP1, stronger effect = lower value 0.956 | locus YAL021C, strain ccr4, stronger effect = lower value 1.09 | locus YAL026C, strain drs2, stronger effect = lower value 1.02 | locus YAL030W, strain snc1, stronger effect = lower value 1.02 | locus YBL061C, strain skt5, stronger effect = lower value 0.989 | locus YBR009C, strain hhf1, stronger effect = lower value 1.03 | locus YBR021W, strain FUR4, stronger effect = lower value 0.952 | locus YBR023C, strain chs3, stronger effect = lower value 0.991 | locus YBR171W, strain sec66, stronger effect = lower value 0.988 | locus YBR229C, strain ROT2, stronger effect = lower value 0.992 | locus YBR279W, strain paf1, stronger effect = lower value 1.01 | locus YCL011C, strain gbp2, stronger effect = lower value 1 | locus YCL016C, strain dcc1, stronger effect = lower value 1.01 | locus YCL029C, strain bik1, stronger effect = lower value 0.984 | locus YCL061C, strain MRC1, stronger effect = lower value 1.02 | locus YCL069W, strain vba3, stronger effect = lower value 1.02 | locus YCR088W, strain abp1, stronger effect = lower value 1.02 | locus YDL005C, strain med2, stronger effect = lower value 1.02 | locus YDL035C, strain GPR1, stronger effect = lower value 0.949 | locus YDL040C, strain nat1, stronger effect = lower value 1.02 | locus YDL074C, strain BRE1, stronger effect = lower value 0.979 | locus YDL101C, strain DUN1, stronger effect = lower value 0.979 | locus YDL134C, strain PPH21, stronger effect = lower value 0.96 | locus YDL192W, strain arf1, stronger effect = lower value 0.989 | locus YDR001C, strain nth1, stronger effect = lower value 1.01 | locus YDR069C, strain doa4, stronger effect = lower value 1 | locus YDR101C, strain arx1, stronger effect = lower value 0.998 | locus YDR150W, strain NUM1, stronger effect = lower value 0.984 | locus YDR162C, strain NBP2, stronger effect = lower value 0.928 | locus YDR195W, strain ref2 0.883 | locus YDR297W, strain sur2, stronger effect = lower value 1.02 | locus YDR318W, strain mcm21, stronger effect = lower value 0.992 | locus YDR334W, strain swr1, stronger effect = lower value 1.02 | locus YDR335W, strain msn5, stronger effect = lower value 0.982 | locus YDR388W, stronger effect = lower value 0.991 | locus YDR392W, strain spt3, stronger effect = lower value 0.979 | locus YDR502C, strain sam2, stronger effect = lower value 0.983 | locus YEL003W, strain gim4, stronger effect = lower value 1.01 | locus YEL037C, strain rad23, stronger effect = lower value 1.02 | locus YEL061C, strain CIN8 (second series), stronger effect = lower value 1.02 | locus YEL061C, strain CIN8, stronger effect = lower value 0.987 | locus YER015W, strain faa2, stronger effect = lower value 0.997 | locus YER016W, strain bim1, stronger effect = lower value 0.989 | locus YER110C, stronger effect = lower value 0.994 | locus YER111C, strain swi4, stronger effect = lower value 1.02 | locus YER155C, strain BEM2 (second series), stronger effect = lower value 1 | locus YER155C, strain BEM2, stronger effect = lower value 1.02 | locus YER167W, strain BCK2, stronger effect = lower value 0.994 | locus YFR010W, strain ubp6, stronger effect = lower value 1.02 | locus YGL078C, strain dbp3, stronger effect = lower value 0.975 | locus YGL086W, strain mad1, stronger effect = lower value 1.01 | locus YGL167C, strain pmr1, stronger effect = lower value 1.01 | locus YGL173C, strain kem1, stronger effect = lower value 1.02 | locus YGL227W, strain vid30, stronger effect = lower value 1.03 | locus YGL240W, strain doc1, stronger effect = lower value 1.1 | locus YGL248W, strain PDE1, stronger effect = lower value 1 | locus YGL253W, strain hxk2, stronger effect = lower value 1.01 | locus YGR135W, strain pre9, stronger effect = lower value 0.974 | locus YGR252W, strain gcn5, stronger effect = lower value 1.06 | locus YHR013C, strain ard1, stronger effect = lower value 0.861 | locus YHR027C, strain rpn1, stronger effect = lower value 0.994 | locus YHR079C, strain IRE1 (second series), stronger effect = lower value 0.988 | locus YHR094C, strain hxt1, stronger effect = lower value 1 | locus YHR129C, strain ARP1, stronger effect = lower value 0.99 | locus YHR142W, strain chs7, stronger effect = lower value 1.01 | locus YHR200W, strain rpn10, stronger effect = lower value 0.988 | locus YIL066C, strain RNR3, stronger effect = lower value 0.984 | locus YIL073C, strain SPO22, stronger effect = lower value 0.801 | locus YIL125W, strain kgd1, stronger effect = lower value 0.992 | locus YIR030C, strain dcg1, stronger effect = lower value 1 | locus YJL092W, strain hpr5, stronger effect = lower value 1.02 | locus YJL095W, strain BCK1 (second series), stronger effect = lower value 1.02 | locus YJL115W, strain asf1, stronger effect = lower value 1.04 | locus YJL129C, strain trk1, stronger effect = lower value 0.901 | locus YJL134W, strain LCB3, stronger effect = lower value 0.984 | locus YJL154C, strain vps35, stronger effect = lower value 1.02 | locus YJL164C, strain tpk1, stronger effect = lower value 1.01 | locus YJL166W, strain qcr8, stronger effect = lower value 1.02 | locus YJL168C, strain set2, stronger effect = lower value 0.997 | locus YJL187C, strain SWE1 (second series), stronger effect = lower value 0.99 | locus YJL187C, strain SWE1, stronger effect = lower value 1.01 | locus YJR043C, strain POL32, stronger effect = lower value 0.977
0.993 (inactive) and 0.435 (active): locus YHR030C, strain SLT2, stronger effect = lower value
0.882 (inactive) and 0.512 (active): locus YJL095W, strain BCK1, stronger effect = lower value
active: locus YBR231C, strain swc5, stronger effect = lower value 0.877 | locus YDL185W, strain tfp1, stronger effect = lower value 0.0713 | locus YDR137W, strain rgp1, stronger effect = lower value 0.39 | locus YDR159W, strain sac3, stronger effect = lower value 0.756 | locus YHR079C, strain IRE1, stronger effect = lower value 0.831
